Laboratory results taken from PubChem BioAssay AID493221 (Johns Hopkins Ion Channel Center, 2011).
Among all 2,400 compounds or so, about 1,700 (71%) were called active.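 Rule for the calls: active = choline transporter activity left, mean of duplicates at 10 µM, below buffer-only control mean minus 3 SD; inactive = the rest.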 The set was probably picked from earlier hits. A selection follows.

Target: High affinity choline transporter 1 (Homo sapiens) (UniProt Q9GZV3)
Assay: human choline transporter blockers – cell-based, membrane potential dye, duplicate, confirmation (AID 493221)
Conditions: CHT-expressing cells, at 10 µM, LV-to-AA substituted CHT, HEK293 cells

Sequence of High affinity choline transporter 1 (Homo sapiens) (Q9GZV3 whole entry, looked up): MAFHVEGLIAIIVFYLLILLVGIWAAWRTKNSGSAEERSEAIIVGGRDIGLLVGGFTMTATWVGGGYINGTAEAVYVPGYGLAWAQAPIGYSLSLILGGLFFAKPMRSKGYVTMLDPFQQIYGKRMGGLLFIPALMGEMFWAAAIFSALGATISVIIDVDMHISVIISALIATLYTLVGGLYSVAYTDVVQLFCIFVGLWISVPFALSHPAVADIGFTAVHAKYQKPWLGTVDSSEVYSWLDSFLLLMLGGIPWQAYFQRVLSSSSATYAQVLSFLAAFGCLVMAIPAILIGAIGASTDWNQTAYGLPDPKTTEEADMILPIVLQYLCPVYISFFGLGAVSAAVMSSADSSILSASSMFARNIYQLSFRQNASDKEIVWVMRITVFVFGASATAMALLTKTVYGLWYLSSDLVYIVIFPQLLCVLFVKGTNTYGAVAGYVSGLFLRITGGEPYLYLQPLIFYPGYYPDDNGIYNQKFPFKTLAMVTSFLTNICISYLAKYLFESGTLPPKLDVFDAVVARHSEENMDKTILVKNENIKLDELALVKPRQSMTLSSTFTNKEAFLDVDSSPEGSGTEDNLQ

Row | SMILES | CHT activity remaining % of control (hits give low values)
1 | C[N+]1(C)CCOC(O)(c2ccc(-c3ccc(C4(O)C[N+](C)(C)CCO4)cc3)cc2)C1 (stereo not drawn) | 4.79% (active)
2 | Cc1nc2ccccn2c1P(=S)(N1CCCCC1)N1CCCCC1 | 61.1% (active)
3 | COc1ccccc1N1CCN(C(CNC(=O)Oc2ccccc2)c2cccnc2)CC1 (stereo not drawn) | inactive
